Reference: article PMC5540273 (PLoS ONE, 2017)

system: CDC2L2; conditions: concentration: 1 μM, replicates: in singlicate; n = 1
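Note: KINOMEscan kinase panel screen.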

SMILES	%Inh
N#CC1(c2cccc(C(=O)Nc3cccc(Oc4ccc5nc(NC(=O)C6CC6)sc5n4)c3)c2)CC1	0%
Cc1ccc(C)c(NC(=O)Nc2ccc(C)c(-c3ccc(C(=O)Nc4ccncc4)cc3)c2)c1 [GSK1398473]	5%
O=C(Nc1n[nH]c2nc(-c3ccccc3O)ccc12)C1CC1 [SB-711880]	0%
CCn1c(-c2nonc2N)nc2c(-c3ccccc3)ncc(OCCCN)c21.O=C(O)C(F)(F)F.O=C(O)C(F)(F)F [GSK260205]	0%
Cl.Cl.NC(CNC(=O)c1cc(Br)c(-c2ccnc3[nH]ccc23)s1)c1ccccc1 (stereo not shown) [GSK1322949]	9%
CCOc1nccc(-c2c(-c3ccc(F)cc3)ncn2C2CCNCC2)n1 [SB-249175]	13%
COc1cccc2c(-c3ccncc3)c(-c3ccc(F)cc3)nn12 [GW468513]	4%
CC(C)c1nc(-c2cccc(NS(=O)(=O)c3c(F)cccc3F)c2)c(-c2ccnc(Nc3ccc(N4CCOCC4)nc3)n2)s1.Cl [GSK1723980]	0%
O=C(Nc1n[nH]c2cc(-c3cccs3)ccc12)C1CC1 [SB-731284]	0%
Cc1ccc(NC(=O)c2cccc(N3CCCCC3)c2)cc1-c1ccc(C(=O)NCC2CC2)cc1 [GSK1917008]	8%
Cl.O=C(Nc1ccc(Oc2ccc3[nH]c(NC(=O)c4ccco4)nc3c2)cc1)Nc1cc(C(F)(F)F)ccc1F [GW683134]	1%
Cn1cc(-c2ccc3c(c2)CCN3C(=O)Cc2cc(F)cc(C(F)(F)F)c2)c2c(N)ncnc21 [GSK2635225]	24%
COc1cc(Nc2nccc(N3CCC(NS(=O)(=O)c4ccc(NC(C)=O)cc4)CC3)n2)cc(OC)c1OC [GSK1379825]	0%
O=C1NC(=O)C(c2ccccc2Cl)=C1Nc1cccc(Cl)c1 [SB-342409]	13%
Cc1cc(-c2ccnc(Nc3cccc(C#N)c3)n2)cc(C)c1O [GSK1440913]	51%
CC(C)NCC(Cc1ccccc1)NC(=O)c1cc(Br)c(-c2ccnc3[nH]ccc23)s1.Cl.Cl (stereo not shown) [GSK1383281]	39%
Nc1ncc(-c2ccc3nccc(-c4ccncc4)c3c2)cc1S(=O)(=O)N1CCCCC1 [GSK1693850]	21%
COc1cc(Nc2ccnc3cc(-c4ccncc4)ccc23)cc(OC)c1OC.Cl [GW494610]	0%
COC(=O)Nc1nc2ccc(Oc3ccc(NC(=O)Nc4cc(C(F)(F)F)ccc4F)cc3)cc2[nH]1.Cl [GW654607]	4%

SMILES	%Inh
c1ccc(Oc2ccc(Nc3ccnc4cc(-c5ccc(CN6CCCCC6)o5)ccc34)cc2)nc1 [GW567143]	9%
COc1cccc(CC(=O)N2CCc3cc(-c4cn(C)c5ncnc(N)c45)ccc32)c1 [GSK2608899]	8%
COc1ccc(C)c(Nc2ccnc(Nc3ccc(-c4cnc[nH]4)cc3)n2)c1.Cl [GW784041]	16%
CCNC(=O)/C=C/c1n[nH]c2cc(Sc3ccccc3C(=O)NC)ccc12	0%
Cl.N#CCc1ccc(Nc2nccc(Nc3ccc(Oc4ccccc4)cc3)n2)cc1 [GW639905]	1%
CC(=O)Nc1cn2nc(Oc3cccc(NC(=O)c4cccc(C(F)(F)F)c4)c3)ccc2n1	14%
CCNc1nccc(-c2c(-c3ccc(F)cc3)ncn2C2CCN(C)CC2)n1	16%
COC(=O)Nc1nc2cc(Oc3ccc(NC(=O)Nc4cccc(SC)c4)cc3)ccc2[nH]1.Cl [GW697999]	1%
Fc1cc(Cl)ccc1Nc1ccnc2cc(-c3ccc(CN4CCOCC4)o3)ccc12 [GW560109]	0%
NCCC(NC(=O)c1cc(Br)c(-c2ccnc3[nH]ccc23)s1)c1ccccc1.O=C(O)C(F)(F)F.O=C(O)C(F)(F)F (stereo not shown) [GSK1307810]	6%
Cc1ccc(O)cc1Nc1ccnc2cc(-c3ccc(CN4CCCCC4)o3)ccc12 [GW557777]	4%
CCn1cnc2c(NCc3ccccc3)ncnc21 [SKF-96418]	0%
CN(c1ccc(F)c(NC(=O)c2cccc(OC(C)(C)C#N)c2Cl)c1)c1ccc2nc(NC(=O)C3CC3)sc2n1	0%
Cn1cc(-c2ccc3c(c2)CCN3C(=O)Cc2cc(F)cc(F)c2F)c2c(N)ncnc21 [GSK2634140]	19%
CN(C)c1ncnc2nc[nH]c12 [SKF-31736]	0%
O=C(O)C(F)(F)F.O=c1[nH]ccc2nc(N[C@@H]3CCNC3)nc(Nc3ccc4c(c3)S(=O)(=O)CC4)c12 [GSK2181306]	0%
Cn1cc(-c2cnc(N)c3c(-c4ccc5c(c4)CCN5C(=O)Cc4ccccc4)csc23)cn1 [GSK2593074]	1%
Cc1ccc(NC(=O)c2ccc(Cl)c(Cl)c2)cc1-c1ccc(C(=O)Nc2ccncc2)cc1 [GSK1398460]	14%
